From PubChem BioAssay (Tox21)
Several values for one entry are separate records, joined by “and”; a condition that tells them apart may be missing. Identical values can stand only once. Results filed as inconclusive are left out. Where a call stands in place of a potency, no number is given. A number with no mark means an inactive call. Activity calls are given as the source filed them. The call rests on the fitted dose curve; in most records, active means well fitted curve in the direction sought with a large enough effect in the repeat runs; inconclusive means weak or mixed curves; inactive means no such curve, though single readings can be large; an effect the other way counts as inactive or inconclusive.

Test: qHTS assay to identify small molecule antagonists of the retinoic acid receptor (RAR) signaling pathway (AID 1159552; further: nearly all actives have a fitted effect of over 50% in size)
Conditions: C3RL4 RARE luciferase reporter, retinol-stimulated, 6 h; series mostly up to 92.4 µM; activity, negative = inhibition: at the top concentration
Summary of the method: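 Luminescence from a RARE luciferase reporter in C3RL4 cells served as read-out. Cells received compounds together with 1 uM final retinol and incubated 6 hr at 37 C before detection reagent was added for 30 min at room temperature.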

For `Nc1ccc(Cl)cc1N`, which Potency is on record?
The Potency was “inactive”.

With `Nn1cnnc1` as the compound, how does the Potency read?
The Potency was “inactive”.

Which Potency does the source give for `c1ccc(N=Nc2ccccc2)cc1` here?
Its Potency is “inactive”.

Which “activity, negative = inhibition” value does the source give for `O=C(CCl)c1ccccc1` here?
Its value is 39%.

With `N#Cc1cc(Br)c(O)c(Br)c1` as the compound, how does the Potency read?
Its Potency is “inactive”.

With `CC(C)c1ccc(CO)cc1` as the compound, how does the Potency read?
The Potency was “inactive”.

With `CCCCN(CC)c1c([N+](=O)[O-])cc(C(F)(F)F)cc1[N+](=O)[O-]` as the compound, how does the Potency read?
Its Potency is “inactive”.

Which Potency does the source give for `Brc1ccc(Oc2cc(Br)c(Br)cc2Br)c(Br)c1` here?
Its Potency is “inactive”.

For `COP(=S)(OC)Oc1ccc([N+](=O)[O-])cc1`, which Potency is on record?
The Potency was “inactive”.

With `CN(C)c1ccc(C(=O)c2ccc(N(C)C)cc2)cc1` as the compound, how does the Potency read?
The Potency was “inactive”.

For `c1ccc(NNc2ccccc2)cc1`, which Potency is on record?
The Potency was “inactive”.

Which Potency does the source give for `NC(=S)Nc1ccccc1` here?
Its Potency is “inactive”.

With `C=CCc1ccc2c(c1)OCO2` as the compound, how does the Potency read?
Its Potency is “inactive”.

With `CCCCC(CC)COC(=O)c1ccc(C(=O)OCC(CC)CCCC)c(C(=O)OCC(CC)CCCC)c1` (stereo not drawn) as the compound, how does the “activity, negative = inhibition” value read?
Its value is -4.62%.

Which Potency does the source give for `CNC(=O)N(C)c1nnc(C(C)(C)C)s1` here?
Its Potency is “inactive”.

With `Oc1ccc(-c2ccccc2)cc1` as the compound, how does the Potency read?
The Potency was “inactive”.

Which “activity, negative = inhibition” value does the source give for `O=[N+]([O-])c1c(Cl)c(Cl)c(Cl)c(Cl)c1Cl` here?
The value was -21.3%.

With `Nc1c(Cl)cc([N+](=O)[O-])cc1Cl` as the compound, how does the “activity, negative = inhibition” value read?
The value was 27.5%.

With `Cc1cc(C)cc(C)c1` as the compound, how does the Potency read?
The Potency was “inactive”.

Which Potency does the source give for `CCN(N=O)C(N)=O` here?
The Potency was “inactive”.

Which Potency does the source give for `Cc1ccc2c(c1N)C(=O)c1ccccc1C2=O` here?
Its Potency is “inactive”.

Which Potency does the source give for `CCN(CC)C(=O)SCc1ccc(Cl)cc1` here?
Its Potency is “inactive”.

For `Oc1cc(Cl)ccc1Cl`, which Potency is on record?
The Potency was “inactive”.

Which Potency does the source give for `O=[N+]([O-])c1cccc2ccccc12` here?
Its Potency is “inactive”.

With `CC(C)NC(C)C` as the compound, how does the Potency read?
Its Potency is “inactive”.

For `S=C1NCCN1`, which Potency is on record?
Its Potency is “inactive”.

With `CCN(CC)C(=O)/C(Cl)=C(\C)OP(=O)(OC)OC` as the compound, how does the Potency read?
Its Potency is “inactive”.

With `CCC(C)c1cc([N+](=O)[O-])cc([N+](=O)[O-])c1O` (stereo not drawn) as the compound, how does the “activity, negative = inhibition” value read?
The value was -0.885%.

With `C=C(C)C(=O)OCC1CO1` (stereo not drawn) as the compound, how does the Potency read?
Its Potency is “inactive”.

Test: qHTS assay to identify small molecule agonists of the retinoic acid receptor (RAR) signaling pathway (AID 1159553); further: potency means the concentration at half of the fitted maximal effect
Conditions: C3RL4 RARE luciferase reporter, agonist, 6 h; activation: at 73.3 µM (top of the series) unless noted
Summary of the method: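 Quantitative high-throughput format: the Tox21 10K library was tested on C3RL4 RARE-luciferase cells for 6 hr at 37 C and 5% CO2, with luminescence measured after a 30 min room-temperature reagent step.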

For `Nc1ccc(Cl)cc1N`, which Potency is on record?
Its Potency is 1.6 µM (active) and 545 nM (active).

Which Potency does the source give for `Nn1cnnc1` here?
The Potency was “inactive”.

Which “activation” value does the source give for `c1ccc(N=Nc2ccccc2)cc1` here?
The value was 14.7% [at 94.8 µM].

For `O=C(CCl)c1ccccc1`, which “activation” value is on record?
Its value is -9.46%.

For `N#Cc1cc(Br)c(O)c(Br)c1`, which Potency is on record?
Its Potency is “inactive”.

With `CC(C)c1ccc(CO)cc1` as the compound, how does the Potency read?
The Potency was “inactive”.

Which Potency does the source give for `CCCCN(CC)c1c([N+](=O)[O-])cc(C(F)(F)F)cc1[N+](=O)[O-]` here?
The Potency was “inactive”.

With `Brc1ccc(Oc2cc(Br)c(Br)cc2Br)c(Br)c1` as the compound, how does the “activation” value read?
The value was 0.657%.

For `COP(=S)(OC)Oc1ccc([N+](=O)[O-])cc1`, which Potency is on record?
The Potency was “inactive”.

With `CN(C)c1ccc(C(=O)c2ccc(N(C)C)cc2)cc1` as the compound, how does the Potency read?
The Potency was 1.21 µM (active) and 1.22 µM (active).

With `NC(=S)Nc1ccccc1` as the compound, how does the Potency read?
The Potency was “inactive”.

Which Potency does the source give for `C=CCc1ccc2c(c1)OCO2` here?
The Potency was “inactive”.

For `CCCCC(CC)COC(=O)c1ccc(C(=O)OCC(CC)CCCC)c(C(=O)OCC(CC)CCCC)c1` (stereo not drawn), which Potency is on record?
The Potency was “inactive”.

Which Potency does the source give for `CNC(=O)N(C)c1nnc(C(C)(C)C)s1` here?
The Potency was “inactive”.

For `O=[N+]([O-])c1c(Cl)c(Cl)c(Cl)c(Cl)c1Cl`, which Potency is on record?
The Potency was “inactive”.

Which Potency does the source give for `Nc1c(Cl)cc([N+](=O)[O-])cc1Cl` here?
The Potency was “inactive”.

With `Cc1cc(C)cc(C)c1` as the compound, how does the Potency read?
The Potency was “inactive”.

With `CCN(N=O)C(N)=O` as the compound, how does the Potency read?
The Potency was “inactive”.

With `Cc1ccc2c(c1N)C(=O)c1ccccc1C2=O` as the compound, how does the Potency read?
The Potency was 1.7 µM (active) and 1.93 µM (active).

Which Potency does the source give for `Oc1cc(Cl)ccc1Cl` here?
The Potency was “inactive”.

With `O=[N+]([O-])c1cccc2ccccc12` as the compound, how does the Potency read?
Its Potency is “inactive”.

For `CC(C)NC(C)C`, which “activation” value is on record?
Its value is 0.987%.

For `S=C1NCCN1`, which Potency is on record?
Its Potency is “inactive”.

With `CCN(CC)C(=O)/C(Cl)=C(\C)OP(=O)(OC)OC` as the compound, how does the Potency read?
Its Potency is “inactive”.

For `CCC(C)c1cc([N+](=O)[O-])cc([N+](=O)[O-])c1O` (stereo not drawn), which Potency is on record?
The Potency was “inactive”.

With `C=C(C)C(=O)OCC1CO1` (stereo not drawn) as the compound, how does the Potency read?
The Potency was “inactive”.

Test: qHTS assay to identify small molecule antagonists of the estrogen related receptor signaling pathway with the pleiotropic PPARgamma coactivator (PGC) cell viability counter screen (AID 1224822; further: potency means the concentration at half of the fitted maximal effect;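 further: viability read after 17.5 h compound exposure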)
Conditions: ERR/PGC reporter cell line viability counter screen; series mostly up to 46.1 µM; viability change, negative = cytotoxic: at the top concentration
Summary of the method: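 Cytotoxicity in the PGC/ERR cell line is assessed with CellTiter-Fluor, read as fluorescence intensity 30 min after reagent addition, following 17.5 h compound treatment at 37 C.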

Which “viability change, negative = cytotoxic” value does the source give for `Nc1ccc(Cl)cc1N` here?
The value was -25.4% [at 92.2 µM].

Which Potency does the source give for `Oc1cc(Cl)ccc1Oc1ccc(Cl)cc1Cl` here?
Its Potency is 38.6 µM (active).

Which “viability change, negative = cytotoxic” value does the source give for `Nc1ccncc1` here?
The value was 13%.
